Common to all, as to assay: NCI-60 one-dose screen, 48 h (100 = growth as untreated, 0 = no growth, -100 = all killed)
Common to all, as to conditions: 10 µM unless noted

Assay [1] has as its system SK-MEL-2 melanoma.
The test system of assay [2] is EKVX NSCLC.
For assay [3], the system named is SN12C renal.
Assay [4] deals with UO-31 renal.
Assay [5] relates to TK-10 renal.
Assay [6] has as its system ACHN renal.
The subject of assay [7] is CAKI-1 renal.
Assay [8] relates to A498 renal.
For assay [9], the system named is CCRF-CEM leukemia.
Assay [10] relates to MOLT-4 leukemia.
Assay [11] deals with SR leukemia.
The subject of assay [12] is RPMI-8226 leukemia.
In assay [13] the test system is OVCAR-8 ovarian.
In assay [14] the test system is OVCAR-5 ovarian.
Assay [15] concerns SK-OV-3 ovarian.
In assay [16] the test system is IGROV1 ovarian.
The test system of assay [17] is OVCAR-3 ovarian.
The subject of assay [18] is HS 578T breast.
Assay [19] relates to NCI/ADR-RES ovarian.

This is part of a sample that, as a whole, favours compounds with a hit. Of some 83,000 tested, about 20% had one in any assay.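 Each cell line was grown in a 96-well plate and treated with one concentration of compound for 48 hours. Values below 10 were considered active.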 Values without a mark were called inactive. The source made the active and inactive calls.

As to `CCCCNC(=O)NS(=O)(=O)Cc1ccccc1`, the growth in [1] was 119%; in assay [2], 122%; in assay [3], 113%; in assay [4] it was 82.8%; in assay [5], 118%; in assay [6], 106%. Moreover, the growth is 100% in assay [7]; 110% in [8]; 93.1% in [9]; 97.5% in assay [10]; 108% in assay [11]; 95.8% in [12]. Also, the growth is 100% in [13]; 108% in assay [14]; 107% in [15]; 97.3% in assay [16]; 109% in assay [17]; 107% in [18]. In addition, the growth in assay [19] was 112%.
As for `Cc1ccc(NC(=S)/N=c2/n(-c3ccccc3)nc3n2CCN3C2=NCCN2)cc1`, the growth in assay [1] is 109%; in assay [2], 113%; in assay [3], 100%; in assay [4] it was 92.4%; in [5] it was 97.5%; in assay [6], 106%. Besides, the growth is 86% in assay [7]; 81.2% in assay [8]; 102% in assay [9]; 98.8% in assay [10]; 112% in assay [11]; 104% in assay [12]. Further, the growth in [13] was 105%; in [14], 98.2%; in assay [15], 114%; in [16] it was 120%; in assay [17] it was 129%; in assay [18], 111%. For the same compound, the growth in assay [19] was 112%.
Consider `O=C(Nc1ccc(Nc2ccncc2)cc1)c1ccc([N+](=O)[O-])cc1`, for which the growth in assay [1] was 94.8%; in [2], 69.9%; in assay [3], 72.9%; in [4], 55.6%; in assay [5] it was 90.4%; in assay [6] it was 80.4%. Also, the growth in [7] is 52.6%; in assay [8], 76%; in assay [9] it was 1.05% (active); in assay [10], 6.48% (active); in [11], -45.3% (active); in assay [12], 22.8%. Further, the growth is 61% in [13]; 101% in assay [14]; 88.6% in assay [15]; 85.4% in [16]; 60.4% in assay [17]; 95.4% in assay [18]. Also, the growth in assay [19] is 92%.
With `O=C(NCCO)c1cccnc1`, the growth is 81.8% in [1]; 109% in assay [2]; 100% in assay [3]; 85.2% in assay [4]; 81% in assay [5]; 110% in assay [6]. Also, the growth was 98.3% in assay [7]; 96.9% in [8]; 81.4% in assay [9]; 107% in [10]; 103% in assay [11]; 95.4% in [12]. Besides, the growth in assay [13] is 102%; in assay [14], 103%; in [15] it was 97.4%; in assay [16] it was 100%; in assay [17] it was 111%; in assay [18] it was 92.1%. Further, in [19], the growth is 96.5%.
`Cc1cc(C)c(S(=O)(=O)/N=c2/n(-c3ccccc3)nc3n2CCN3C2=NCCN2)c(C)c1`: the growth was 104% in [1]; 83% in assay [2]; 79.8% in [3]; 61.2% in assay [4]; 92.5% in assay [5]; 90% in assay [6]. Moreover, the growth in assay [7] was 74.4%; in assay [8] it was 61.8%; in [9], 83.7%; in assay [10], 66.2%; in assay [11], 39.9%; in assay [12], 76%. The growth was 86.7% in [13]; 86.5% in [14]; 83.2% in assay [15]; 65.5% in [16]; 88.7% in assay [17]; 79.3% in assay [18]. Moreover, in assay [19], the growth is 89.1%.
In the case of `CO[C@H]1CC[C@@]2(C)C(=CC[C@H]3[C@@H]4C[C@H](O)C[C@@]4(C)CC[C@@H]32)C1`, the growth was 67.2% in assay [1]; 76.4% in [2]; 64.8% in assay [3]; 66.1% in assay [4]; 58.9% in assay [5]; 69.6% in assay [6]. In addition, the growth in assay [7] is 42.8%; in assay [8], 55.8%; in assay [9] it was 19.3%; in assay [10], 33.5%; in assay [11], 14.1%; in assay [12] it was 54.5%. Moreover, the growth in [13] was 82.5%; in assay [14], 102%; in [15], 39.1%; in [16], 53.8%; in assay [17], 28.7%; in assay [18], 60.8%. The growth in assay [19] is 39.1%.
Consider `C=C(C)[C@@H]1CC[C@]2(C(=O)NCCCCCCN(CCCN)CCCN)CC[C@]3(C)[C@H](CC[C@@H]4[C@@]5(C)CC[C@H](OCCCN)C(C)(C)[C@@H]5CC[C@]43C)[C@@H]12`, for which the growth was 122% [100 µM] in [1]; 141% [100 µM] in [2]; 81.9% [100 µM] in assay [3]; 53.4% [100 µM] in assay [4]; 119% [100 µM] in [5]; 75.6% [100 µM] in [6]. For the same compound, the growth in [7] is 94.5% [100 µM]; in assay [8] it was 130% [100 µM]; in assay [9], 11.8% [100 µM]; in assay [10], 10.1% [100 µM]; in assay [11] it was 18.4% [100 µM]; in [12] it was 29.3% [100 µM]. Further, the growth in [13] is -28.3% [100 µM] (active); in assay [14], 90.5% [100 µM]; in assay [15] it was 97.9% [100 µM]; in assay [16], 27.3% [100 µM]; in assay [17] it was 71.8% [100 µM]; in assay [18], 94.9% [100 µM]. For the same compound, in assay [19], the growth is 86.3% [100 µM].

The values are drawn from PubChem BioAssay (NCI).
